These results are taken from PubChem BioAssay (NCI).

Experiment in all cases: NCI-60 one-dose screen, 48 h (100 = growth as untreated, 0 = no growth, -100 = all killed)
Common to all, as to conditions: 10 µM unless noted

Test [1] has as its system SR leukemia.
The subject of test [2] is RPMI-8226 leukemia.
Test [3] has as its system OVCAR-8 ovarian.
In test [4] the test system is OVCAR-5 ovarian.
The test system of test [5] is OVCAR-4 ovarian.
Test [6] has as its system SK-OV-3 ovarian.
For test [7], the system named is IGROV1 ovarian.
Test [8] concerns OVCAR-3 ovarian.
For test [9], the system named is HS 578T breast.
Test [10] concerns NCI/ADR-RES ovarian.

The structures appear in SMILES notation. About 83,000 compounds went through this panel and 20% of them were active in at least one assay; those are over-represented in the sample as a whole.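 Step 1: grow cells in 96-well plates. Step 2: add test compound at a single concentration. Step 3: incubate 48 h. Step 4: record percent growth.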 Unmarked numbers belong to inactive results. The source made the active and inactive calls. Rule for the calls: active = growth percent below 10; inactive = the rest.

In the case of `CCC(C)C1NC(=O)C(CC(C)C)NC(=O)C(C)NC(=O)C(C(C)C)NC(=O)C(CCCCN)NC(=O)C(CC(C)C)NC(=O)C(C(C)C)NC(=O)[C@H](C)NC(=O)C(C(C)CC)NC(=O)C(CCCN=C(N)N)NC(=O)C(CCCCN)NC(=O)C(CCCN=C(N)N)NC(=O)C(CCCCN)NC(=O)C([C@H](C)CC)NC(=O)C(CCCCN)NC1=O` (stereo not given in full), the growth in test [1] was 2.37% (active); in [2], -35.5% (active); in [3], 11.7%; in test [4] it was 52.6%; in test [5] it was 18.4%; in test [6] it was 10.4%. For the same compound, the growth in test [7] was 12.4%; in test [8] it was 8.18% (active); in test [9], 38.9%; in test [10] it was 29.3%.

Regarding `COC(=O)c1ccc(C(=Nc2ccc(N(C)C(=O)CN3CCN(C)CC3)cc2)c2c(O)[nH]c3ccc(C(=O)OC)cc23)cc1`, the growth is 2.08% (active) in test [1]; 15.1% in [2]; 30.7% in [3]; 69.7% in [4]; 38.3% in test [5]; 0.753% (active) in [6]. The growth in test [7] is 5.1% (active); in [8], 28.3%; in test [9], 8.61% (active); in test [10], 107%.

`CCOC(=O)c1c(C)oc2ncnc(Nc3ccc(C(=O)NCCc4ccccc4)cc3)c12`: the growth in test [1] was 89.2%; in test [2] it was 84.6%; in test [3], 76.7%; in test [4], 110%; in test [5] it was 45.5%; in test [6], 85.6%. For the same compound, the growth in test [7] was 102%; in test [8], 97.3%; in [9], 51.2%; in [10], 76.9%.

As for `CCCC(=O)NNc1[nH]c(-c2ccc(OC)cc2)cc1C(=O)OCC`, the growth in test [1] is 106%; in [2], 98.4%; in [3], 110%; in [4] it was 95.7%; in [5], 117%; in test [6] it was 113%. Also, the growth in [7] is 18.1%; in [8] it was 90%; in test [9], 97.7%; in test [10], 106%.

With `Cc1ccnc2c(NC(C)CCCN)cc(O)c(O)c12` (stereo not given), the growth in test [1] is 79.7%; in test [2] it was 95.2%; in [3], 64.9%; in test [4], 79.7%; in test [5] it was 20%; in test [6], 99.9%. Further, the growth in [7] is 103%; in [8], 59.8%; in test [9] it was 80.6%; in test [10], 87.5%.

As for `O=C(Nc1ccc(-n2cc(-c3ccncc3)c(-c3ccc(Cl)c(O)c3)n2)cc1)c1ccc(Cl)c(Cl)c1`, the growth in test [1] is 5.94% (active); in test [2], -25.9% (active); in test [3], 38.5%; in test [4] it was 56.5%; in [5] it was 47.4%; in test [6], 34.1%. Besides, the growth was 67.4% in test [7], 61.3% in test [8], -35.1% (active) in test [9] and 51.6% in [10].

On to `CCOC(=O)c1ccc2n1CCCc1cnc(NC(C)=O)nc1-2`, for which the growth in test [1] is 101%; in test [2], 99.1%; in test [3], 103%; in test [4], 94.1%; in test [5] it was 104%; in test [6], 106%. In addition, the growth in test [7] is 107%; in test [8], 107%; in test [9] it was 99.6%; in [10] it was 108%.

In the case of `CCCCCCNC(=O)Oc1ccc(/C(=C(/C)Cc2ccc(OC)cc2)c2ccc(OCCN(C)C)cc2)cc1`, the growth in [1] was -22.5% (active); in test [2] it was 28.8%; in [3] it was 69.9%; in test [4], 90.3%; in test [5], 76.8%; in test [6], 83.4%. Moreover, the growth in test [7] is 74.4%; in [8] it was 81.3%; in [9] it was 45.9%; in test [10] it was 78.3%.

In the case of `C/C(=N\Nc1ccc(Cl)cn1)c1ccc2ccccc2n1`, the growth is 5.63% (active) in test [1]; 11.7% in [2]; 6.73% (active) in test [3]; 29.9% in test [4]; 36.8% in [5]; 1.69% (active) in [6]. Also, the growth was 16.6% in test [7], 18.2% in test [8], 37.7% in [9] and -0.464% (active) in [10].

Take `O=C(CCl)NC1c2ccccc2Oc2ccccc21`: the growth in [1] was 33.7%; in test [2], 50.1%; in test [3], 61.2%; in test [4], 83.9%; in [5], 56.5%; in [6], 85.6%. The growth in test [7] was 46.1%; in test [8], 68.6%; in test [9] it was 97.4%; in [10] it was 101%.

Take `CCOC(=O)/C(C#N)=C(/CC)OCC`: the growth in test [1] is 85.6%; in test [2] it was 103%; in test [3] it was 98.8%; in test [4] it was 106%; in test [5], 106%; in [6], 105%. The growth in [7] is 105%; in [8], 104%; in [9], 115%; in test [10], 112%.

Consider `CCCCCCCCCCCCc1ccc([N+](CC)(CC)CC)cc1`, for which the growth was 32.4% in [1]; 6.37% (active) in test [2]; 31.7% in test [3]; 92.3% in [4]; 21.6% in [5]; 73.2% in [6]. In addition, the growth in test [7] was 48.1%; in [8] it was 23.2%; in test [9], 65.4%; in [10] it was 103%.

`c1ccc(C(=NNc2nc3ccccc3o2)c2ccccn2)nc1`: the growth in test [1] is 11%; in test [2] it was 6.05% (active); in test [3], 18.7%; in test [4], 37.5%; in [5], 21.8%; in test [6] it was 13.8%. For the same compound, the growth in test [7] was 16.3%; in [8], 16.5%; in test [9], 44.2%; in test [10], -3.58% (active).

As for `NC(=O)CC(NC(=O)COc1ccc(Cl)cc1Cl)C(=O)O` (stereo not given), the growth in test [1] is 115%; in test [2], 117%; in test [3] it was 105%; in [4], 105%; in test [5], 112%; in test [6], 110%. Besides, the growth in [7] was 109%; in [8], 106%; in test [9] it was 107%; in [10], 112%.

On to `CCCCCCCCCCCCCCCCNC(=S)N/N=C/c1ccc(O)cc1O`, for which the growth in [1] was 41.2%; in [2], 59.7%; in [3] it was 56.2%; in [4], 95.3%; in [5] it was 66.9%; in test [6], 87.7%. Besides, the growth in test [7] is 55.2%; in test [8], 73.1%; in [9], 97.6%; in test [10] it was 69.9%.

With `Cc1ccc(NC(=O)CCl)cc1Cl`, the growth is 51.9% in test [1]; 91% in [2]; 92.9% in test [3]; 108% in [4]; 89.2% in test [5]; 102% in test [6]. Further, the growth in [7] is 63.8%; in test [8], 114%; in [9], 93.8%; in test [10], 107%.

On to `Cc1ccc(OCCn2ccc(=O)n(CCOc3ccc(Cl)cc3C(=O)c3cc(C)cc(C)c3)c2=O)cc1`, for which the growth in test [1] was 19.7%; in test [2] it was 34.1%; in test [3] it was 70%; in test [4] it was 87.2%; in test [5], 47.3%; in [6], 59.8%. For the same compound, the growth was 61.4% in test [7], 25.1% in [8], 37.2% in test [9] and 20.1% in [10].

For `O=Nc1c(-c2c(O)[nH]c3cc(Br)ccc23)[nH]c2ccccc12`, the growth was -40.5% (active) in test [1]; -5.99% (active) in test [2]; -17.4% (active) in test [3]; -72.9% (active) in test [4]; 7.53% (active) in test [5]; -77.8% (active) in [6]. In addition, the growth is -44.5% (active) in [7], -64.9% (active) in test [8], -49.7% (active) in [9] and -76.7% (active) in test [10].

Take `COc1cc(-c2c3c(cn2CCN2CCCCC2)-c2oncc2CC3)cc(OC)c1OC`: the growth in test [1] is 92.5%; in [2], 108%; in test [3] it was 101%; in test [4], 85.3%; in [5] it was 100%; in [6] it was 93.7%. The growth is 104% in [7], 113% in [8], 99.3% in test [9] and 97.3% in test [10].

With `CC(C)CSc1nc(-c2ccc(F)cc2)c(C#N)c(N2CCCCC2)n1`, the growth in [1] was 84.3%; in [2], 102%; in [3], 94%; in test [4], 90.5%; in [5] it was 97.1%; in [6], 99.6%. For the same compound, the growth in [7] was 104%; in [8] it was 93%; in test [9], 99.4%; in test [10], 88.7%.

Consider `COc1ccc(C2=C/C(=C\c3ccc(Cl)cc3)C(=O)NN2C(=S)NN)cc1`, for which the growth in test [1] is 93%; in test [2], 86.5%; in test [3], 94.2%; in [4] it was 112%; in test [5] it was 90%; in [6] it was 89.5%. The growth in test [7] was 107%; in test [8], 111%; in [9], 96.6%; in test [10], 94.5%.

For the compound `COc1ccc(Nc2c3ccccc3nc3ccccc23)cc1`, the growth in [1] was 1.46% (active); in [2], 28.1%; in test [3], 14.7%; in test [4] it was 36.4%; in test [5], 41.5%; in test [6], 36.1%. The growth was 22.1% in test [7], 28.3% in [8], 59.5% in test [9] and 28.1% in [10].

In the case of `C[C@@H](c1ccc2c(c1)[nH]c1ccc(Cl)cc12)c1nc2ccc(Cl)cc2[nH]1`, the growth in test [1] is 43.2%; in [2] it was 8.76% (active); in test [3], 94%; in test [4] it was 75.2%; in test [5], 74.2%; in test [6] it was 96.3%. Also, the growth in test [7] is 57.6%; in [8], 72%; in test [9], 107%; in test [10], 88.1%.

Take `NNC(=S)N1N=C(c2cc3ccccc3o2)CC1c1c[nH]c2ccccc12` (stereo not given): the growth in test [1] was 27.2%; in test [2], 28%; in [3], 38.8%; in [4] it was 80.4%; in test [5] it was 28.6%; in test [6], 86.2%. The growth in test [7] was 35.3%; in test [8] it was 20%; in test [9], 63.8%; in test [10] it was 30.7%.

In the case of `CCOC(=O)C1=C(C(F)(F)F)NC(=S)NC1CN1C(=O)c2ccccc2C1=O` (stereo not given), the growth in test [1] was -89% (active); in [2], 68.5%; in test [3], 116%; in test [4], 95.7%; in test [5] it was 117%; in test [6] it was 117%. In addition, the growth was 104% in test [7], 108% in test [8], 109% in test [9] and 112% in test [10].
